Assays:
Assay in all cases: PBM binding z-score (relative to random genomic background probes); higher = stronger binding; sequences stand for … in GC…GCGATTGACAGCGTAGAATGAAGG
[1] = tested on: FXR:RXRa (NR concentration 270 nM, RXRa partner concentration 90 nM)
How it was run: (§1)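 Probes were double-stranded and carried 34-nt variable regions with direct-repeat seeds, single-nucleotide variants, half-site ablations and random human genomic background sequences, printed on custom Agilent 4×180K protein-binding microarrays. Arrays were incubated 1 h with ligand-free nuclear receptor dimers in PBS pH 7.4, 2% milk, 0.02% Triton X-100, 1 mM DTT, 0.2 mg/mL BSA and 0.4 mg/ml salmon testes DNA. Antibodies against each partner (one per run) detected binding, and scanned fluorescence was regression-normalized. Binding z-scores use the random background probes as reference.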

[2] = tested on: LXRa:RXRa (NR concentration 270 nM, RXRa partner concentration 90 nM)
How it was run: as §1

[3] = tested on: LXRa homodimer (NR concentration 270 nM)
How it was run: as §1

[4] = tested on: LXRb:RXRa (NR concentration 270 nM, RXRa partner concentration 90 nM)
How it was run: as §1

[5] = tested on: LXRb homodimer (NR concentration 270 nM)
How it was run: as §1

[6] = tested on: PPARa:RXRa (NR concentration 270 nM, RXRa partner concentration 90 nM)
How it was run: as §1

[7] = tested on: PPARg:RXRa (NR concentration 180 nM, RXRa partner concentration 90 nM)
How it was run: as §1

[8] = tested on: PPARg:RXRa 270nM:90nM, anti-RXR (NR concentration 270 nM, RXRa partner concentration 90 nM)
How it was run: as §1

[9] = tested on: PPARg:RXRa 30nM:10nM, anti-RXR (NR concentration 30 nM, RXRa partner concentration 10 nM)
How it was run: as §1

[10] = tested on: PPARg:RXRa 90nM:30nM, anti-RXR (NR concentration 90 nM, RXRa partner concentration 30 nM)
How it was run: as §1

[11] = tested on: PPARg:RXRa DBDmut IVT, anti-RXR (DBD mutation: RXRa K156A/R161A, NR concentration 270 nM, RXRa partner concentration 90 nM)
How it was run: as §1

[12] = tested on: PPARg:RXRa IVT, anti-PPARg (NR concentration 270 nM, RXRa partner concentration 90 nM)
How it was run: as §1

[13] = tested on: PPARg DBDmut:RXRa IVT, anti-PPARg (DBD mutation: PPARg1 K132A/R137A, NR concentration 270 nM, RXRa partner concentration 90 nM)
How it was run: as §1

[14] = tested on: PPARg DBDmut IVT, anti-PPARg (DBD mutation: PPARg1 K132A/R137A, NR concentration 270 nM)
How it was run: as §1

[15] = tested on: PPARg homodimer (NR concentration 180 nM)
How it was run: as §1

[16] = tested on: PXR:RXRa (NR concentration 270 nM, RXRa partner concentration 90 nM)
How it was run: as §1

[17] = tested on: PXR homodimer (NR concentration 270 nM)
How it was run: as §1

[18] = tested on: RARa:RXR (NR concentration 270 nM, RXRa partner concentration 90 nM)
How it was run: as §1

[19] = tested on: RARa homodimer (NR concentration 270 nM)
How it was run: as §1

[20] = tested on: RARb:RXRa (NR concentration 270 nM, RXRa partner concentration 90 nM)
How it was run: as §1

| Sequence | PBM binding z-score [1] | PBM binding z-score [2] | PBM binding z-score [3] | PBM binding z-score [4] | PBM binding z-score [5] | PBM binding z-score [6] | PBM binding z-score [7] | PBM binding z-score [8] | PBM binding z-score [9] | PBM binding z-score [10] | PBM binding z-score [11] | PBM binding z-score [12] | PBM binding z-score [13] | PBM binding z-score [14] | PBM binding z-score [15] | PBM binding z-score [16] | PBM binding z-score [17] | PBM binding z-score [18] | PBM binding z-score [19] | PBM binding z-score [20] |
| --- | --- | --- | --- | --- | --- | --- | --- | --- | --- | --- | --- | --- | --- | --- | --- | --- | --- | --- | --- | --- |
| ACTATTAGTTGACTTAGGGCACCCGATACGACGC | -0.0668 | -0.208 | 0.0685 | -0.198 | 0.757 | -0.213 | 0.894 | 0.204 | 0.268 | 0.525 | 0.28 | 0.339 | 1.12 | 1.59 | 0.282 | -0.159 | 0.392 | 0.226 | 1.18 | 0.663 |
| ATCTCTAGGTTAAGTTCAGTGAAAGATCGATAGA | 1.78 | 2.76 | 1.8 | 1.49 | 1.76 | 2.41 | 1.87 | 2.34 | 1.11 | 1.83 | 3.77 | 3.34 | 1.74 | 1.46 | 2.01 | 2.47 | 2.53 | 1.75 | 1.83 | 2.61 |
| AGAATGAGGTTATACGTAGATCATGGAAGAAAGT | 2.28 | 2.35 | 0.00529 | 1.76 | 0.0323 | 3.28 | 2.34 | 2.58 | 1.01 | 1.79 | 3.69 | 2.6 | 1.46 | 0.947 | 1.21 | 1.25 | 0.482 | 1.77 | 0.298 | 1.53 |
| ATATGAAGGTTAAGGGTCATTCAGGTTGGTTCGC | 5.91 | 5.46 | 3.32 | 4.85 | 1.14 | 5.8 | 8.33 | 7.73 | 5.9 | 8 | 2.29 | 4.44 | 1.32 | 1.46 | 3.39 | 5.84 | 2.27 | 6.97 | 1.13 | 4.19 |
| GGAACGAGGGCATTCGAGTTGATAGCCTGGCGAT | 0.904 | 1.66 | -0.751 | 0.0314 | -0.65 | 1.42 | 0.665 | 0.992 | -0.34 | 0.776 | 3.64 | 2.1 | -0.256 | -0.793 | -0.188 | 4.04 | 1.57 | 1.58 | -0.598 | 1.82 |
| ACTTACGGTTCAACGAGGTTATAGCACGCGTATA | 2.96 | 3.15 | 1.07 | 2.64 | 0.606 | 3.49 | 1.09 | 1.32 | 0.521 | 1.03 | 0.149 | 0.712 | 1.36 | 1.61 | 1.64 | 4.06 | 6.85 | 3.55 | 0.973 | 1.59 |
| CTCGAAAGGTCGTGCGCAGGTGAGTATACCAAAC | 5.71 | 4.35 | 0.33 | 3.84 | 0.153 | 5.58 | 3.34 | 4.47 | 1.36 | 2.98 | 0.325 | 2.29 | 0.196 | 0.413 | 1.83 | 3.65 | -0.0048 | 4.48 | 0.0809 | 4.19 |
